Assay [1] in a line: growth inhibition, single agents and combos, LFS_MB_2R, cell-based, cisplatin combos, synergistic combos for chromothripsis tumors (AID 1671457).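 Also: cells exposed to compound for four days before readout.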 To be noted: LFS_MB_2R medulloblastoma cells, stronger effect = higher value.
Assay [2] in a line: UWB1.289_BRCA1 ovarian cancer growth, cell-based, BGB or cisplatin combinations (AID 1671459). Conditions: UWB1.289 BRCA1 ovarian carcinoma, drug combinations, stronger effect = higher value.
Assay [3] can be described thus: drug combination toxicity in non-malignant astrocytes – cell-based, BGB or cisplatin IC20 combos, cytotoxicity control for chromothriptic childhood tumor combination screen (AID 1671460).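 Also: cells exposed to compounds for 96 hours before viability readout; 0% = vehicle and 100% = killing control.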 Conditions: Human astrocytes, viability inhibition, drug combinations, at 0.5 µM, stronger effect = higher value.
The nature of assay [4]: compounds altering circadian rhythm period length – cell-based, LOPAC library, luminescence reporter (AID 2774; call rule not given here;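 also: values are relative to mean of DMSO wells on each plate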). Conditions: circadian reporter cells, at 7 µM, actives lie on both sides.
Assay [5] can be described thus: compounds altering HSF1 focus formation in cells – imaging, Selleck Cancer Library (AID 1347162; in the data active = plate-normalised HSF1 focus index below about 0.46). To be noted: human cells, HSF1 nuclear foci imaging, at 10 µM; SSMD: measured here: HSF1 foci SSMD mean; cell count: measured here: cell number; plate-normalised HSF1 focus index: stronger effect = lower value.
Assay [6] in a line: compounds altering viability of human ES cells (AID 493140; call rule not given here;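 also: cells exposed to compounds for four days before counting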). Conditions: human embryonic stem cell survival screen; stronger effect = higher value.
A short description of assay [7]: P. berghei load reduction in hepatocytes – cell-based, HepG2, luciferase luminescence, HepG2 viability, primary screen (AID 624349; in the data active = parasite load remaining mostly below about 12%, no sharp cut-off; inactive = mostly above about 10%;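 also: 100% = mean of DMSO negative control wells on the same plate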). To be noted: P. berghei liver stage in HepG2, luciferase luminescence, concentration not given here; parasite load remaining: stronger effect = lower value; viability: measured here: HepG2 viability without parasites.
The nature of assay [8]: liver-stage malaria parasite load reduction – cell-based, known kinase inhibitor set, luminescence, hepatoma host viability (AID 624392; call rule not given here;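 also: infected cells incubated roughly two days before readout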). To be noted: Plasmodium liver stage in hepatoma cells, luciferase luminescence, concentration not given here; liver cell % of control: measured here: host liver cell viability; parasite % of control: stronger effect = lower value.
Assay [9] has as its system Hepatitis C virus NS3 helicase. The assay can be described thus: blockers of NS3h binding to ssDNA – biochemical, fluorescence polarization, LOPAC1280 library, primary screen (AID 687035; in the data active = inhibition above about 37%). To be noted: Purified HCV NS3 helicase, Cy5-dT15 ssDNA binding fluorescence polarization; stronger effect = higher value; concentration not given here. A general note: Fluorescence polarisation rises when a labelled molecule tumbles more slowly, as on binding a larger partner.

Assay [10] in a line: compounds altering Cy5-DNA-NS3h complex signal – biochemical, LOPAC1280, artefact control for HCV NS3 helicase inhibitor project (AID 687037; call rule not given here). To be noted: Cy5-DNA-NS3h complex fluorescence interference counterscreen.
Assay [11] in a line: blockers of cellular phospholipid synthesis – cell-based, LOPAC library, screen 4, primary screen (AID 1347384; call rule not given here). To be noted: animal cells, phospholipid biosynthesis inhibition screen; at 10 µM.
A short description of assay [12]: galactose survival enhancers in mitochondrial complex I cybrids – cell-based, galactose medium, ATP luminescence, primary screen (AID 1645843;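 active = z-score of at least 1.8 in each of two replicates, scored against plate mean and spread of sample wells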;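 also: positive z means more ATP and so rescue of galactose-driven cybrid death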). Conditions: complex I mutant cybrid cells, 72 h, stronger effect = higher value.
Setting [13] is: measured here: combination with cisplatin, at 0.5 µM.
Setting [14] is: measured here: combination with cisplatin, at 5 µM.
[15] abbreviates: BGB combination, concentration series, at 5 µM.
Where [16] appears, read: cisplatin combination, concentration series, at 5 µM.
Setting [17] is: measured here: combo with BGB IC20.
[18] abbreviates: measured here: combo with cisplatin IC20.

The source made the active and inactive calls. Rule as the data show it, unless noted: active = inhibition above about 80%; inactive = the rest.

The inhibition is the change of the read-out against control, counted positive when it falls. For orientation: viability means a per cent measure of how many cells are alive, often set against a control.

Regarding `N=C1CCCN1Cc1[nH]c(=O)[nH]c(=O)c1Cl`, the inhibition is -11.5% (inactive) in assay [1] (at 0.5 µM); -21.1% in assay [1] (setting [13]); -54.2% in assay [1] (setting [14]); 3.78% in [2] (setting [15]); 4.18% (inactive) in [2] (at 0.5 µM); 25.3% in assay [2] (setting [16]). Moreover, the results for the inhibition in assay [3], in assay [3] (setting [17]) and in [3] (setting [18]) were 0.72% (inactive), 12.6% and -10.8%, respectively.
Take `CN(CCOc1ccc(C[C@H](Nc2ccccc2C(=O)c2ccccc2)C(=O)O)cc1)c1ccccn1`: in [4], the period change was 0.085 h (inactive).
In the case of `c1ccc2c(-c3cnn4cc(-c5ccc(N6CCNCC6)cc5)cnc34)ccnc2c1`, in assay [5], the SSMD was -18.9, the cell count was 2900 and the plate-normalised HSF1 focus index is 0.0271 (active).
Take `COc1ccc(S(=O)(=O)N(CCO)c2ccccc2CN(C)C/C=C/c2ccc(Cl)cc2)cc1`: the survival in assay [6] is 106 (inactive). Moreover, in assay [7], the parasite load remaining was 32.7% (inactive) and the viability turned out to be 64.7%.
As for `C=C1[C@H](CO)[C@@H](O)C[C@@H]1n1cnc2c(=O)[nH]c(N)nc21`, the inhibition is -6.88% (inactive) in [1] (at 0.5 µM); -11.9% in [1] (setting [13]); -13.1% in assay [1] (setting [14]); -20.8% in assay [2] (setting [15]); -14% (inactive) in [2] (at 0.5 µM); -7.68% in assay [2] (setting [16]). In addition, the results for the inhibition in [3], in [3] (setting [17]) and in assay [3] (setting [18]) were -13.6% (inactive), -16.4% and -16.1%, respectively.
Consider `CC(=O)[C@]1(N)Cc2c(O)c3c(c(O)c2[C@@H](O[C@H]2C[C@H](O)[C@H](O)CO2)C1)C(=O)c1ccccc1C3=O`, for which the inhibition in [1] (at 0.5 µM) is -4.05% (inactive); in [1] (setting [13]) it was -9.33%; in assay [1] (setting [14]), 67%; in [2] (setting [15]), 117%; in [2] (at 0.5 µM), 13% (inactive); in [2] (setting [16]), 128%. Besides, the values for the inhibition in [3], in [3] (setting [17]) and in assay [3] (setting [18]) were 25.7% (inactive), 27.9% and 27.1%, respectively.
As to `COc1ccc(C(=O)C2CCN(CC(=O)N(Cc3nc4c(c(=O)[nH]3)COCC4)CC3CC3)CC2)cc1`, the inhibition was -24% (inactive) in assay [1] (at 0.5 µM); -29.2% in [1] (setting [13]); -37.9% in [1] (setting [14]); 1.7% in assay [2] (setting [15]); -0.47% (inactive) in assay [2] (at 0.5 µM); 18.5% in [2] (setting [16]). Besides, the inhibition in [3] is 48.9% (inactive); in assay [3] (setting [17]), 45.3%; in [3] (setting [18]) it was 49.7%.
As to `CC(=O)Nc1ccc(C(=O)Nc2ccccc2N)cc1`, the inhibition in assay [1] (at 0.5 µM) was -12.7% (inactive); in [1] (setting [13]) it was -6.43%; in [1] (setting [14]) it was 50.6%; in assay [2] (setting [15]) it was 68.5%; in assay [2] (at 0.5 µM) it was -2% (inactive); in assay [2] (setting [16]), 75.2%. For the same molecule, the values for the inhibition in assay [3], in assay [3] (setting [17]) and in [3] (setting [18]) were 17% (inactive), 9.55% and 26.2%, respectively.
Turning to `CN(C)C/C=C/C(=O)Nc1ccc(C(=O)Nc2cccc(Nc3ncc(Cl)c(-c4c[nH]c5ccccc45)n3)c2)cc1`, the inhibition in assay [1] (at 0.5 µM) was 75.5% (inactive); in assay [1] (setting [13]), 68.1%; in assay [1] (setting [14]), 91.1%; in assay [2] (setting [15]), 79.9%; in assay [2] (at 0.5 µM), 84.7% (active); in assay [2] (setting [16]), 86.1%. In addition, the inhibition is 87.2% (active) in [3], 86.5% in assay [3] (setting [17]) and 83.8% in assay [3] (setting [18]).
Take `CN(NC(=O)CC(=O)NN(C)C(=S)c1ccccc1)C(=S)c1ccccc1`: in assay [5], the SSMD was determined as 2.56, the cell count was found to be 6990 and the plate-normalised HSF1 focus index was 1.13 (inactive).
For the molecule `COc1cc(Nc2ncc(F)c(Nc3ccc4c(n3)NC(=O)C(C)(C)O4)n2)cc(OC)c1OC`, in assay [5], the SSMD was found to be 2.8, the cell count turned out to be 7530 and the plate-normalised HSF1 focus index is 1.18 (inactive).
For the molecule `CCN1CCN(Cc2ccc(NC(=O)c3ccc(C)c(NC(=O)c4cncc(-c5cccs5)c4)c3)cc2C(F)(F)F)CC1`, in assay [8], the liver cell % of control worked out at 83.9% and the parasite % of control was 74.7% (inactive).
Regarding `CCCc1c(OCCCOc2ccc(OCC(=O)O)cc2)ccc(C(C)=O)c1O`, the period change in assay [4] was -0.235 h (inactive). The inhibition in [9] was -1% (inactive). Further, in assay [10], the fluorescence ratio (interference) is 1 (inactive). The molecule was classed as inactive in assay [11]. Besides, in assay [12], the z-score is 1.51 (inactive).
On to `Cc1nnc(C(C)C)n1C1CC2CCC(C1)N2CC[C@H](NC(=O)C1CCC(F)(F)CC1)c1ccccc1` (stereo not given in full), for which, in assay [5], the SSMD was 0.747, the cell count was determined as 6250 and the plate-normalised HSF1 focus index is 1.04 (inactive). The molecule was called inactive in [11].
`NC1CCC(N[C@@H]2C[C@H]2c2ccccc2)CC1` (stereo not given in full): the inhibition in [1] (at 0.5 µM) was -35.8% (inactive); in assay [1] (setting [13]), -40%; in [1] (setting [14]), -27.2%; in assay [2] (setting [15]), -9.67%; in assay [2] (at 0.5 µM), 0.86% (inactive); in assay [2] (setting [16]), 21.2%. In addition, the results for the inhibition in [3], in [3] (setting [17]) and in assay [3] (setting [18]) were 11.2% (inactive), 8.8% and 10.6%, respectively.
Take `C[C@@H](O)[C@@H]1NC(=O)[C@H](CCCCN)NC(=O)[C@@H](Cc2c[nH]c3ccccc23)NC(=O)[C@H](Cc2ccccc2)NC(=O)[C@@H](NC(=O)[C@H](N)Cc2ccccc2)CSSC[C@@H](C(=O)N[C@H](CO)[C@@H](C)O)NC1=O`: in assay [7], the parasite load remaining was 22.8% (inactive) and the viability came to 81.5%. Further, the z-score in assay [12] was 0.6 (inactive).
